# Assay results from PMC5540273 (PLoS ONE, 2017).
# Legend:
# Details in all cases: concentration: 1 μM, replicates: in singlicate; n = 1
# FGFR4 = test system: FGFR4
# FGR = test system: FGR
# FLT1 = test system: FLT1
# FLT3-autoinhibited = test system: FLT3-autoinhibited
# FLT3 = test system: FLT3
# FLT4 = test system: FLT4
# FRK = test system: FRK
# FYN = test system: FYN
# GAK = test system: GAK
# GCN2(Kin.Dom.2,S808G) = test system: T1, GCN2(Kin.Dom.2,S808G)
# T1 construct: gene EIF2AK4
# GRK1 = test system: GRK1
# GRK2 = test system: T2, GRK2
# T2 construct: gene ADRBK1
# GRK3 = test system: T3, GRK3
# T3 construct: gene ADRBK2
# GRK4 = test system: GRK4
# GRK7 = test system: GRK7
# GSK3A = test system: GSK3A
# GSK3B = test system: GSK3B
# HASPIN = test system: T4, HASPIN
# T4 construct: gene GSG2
# HCK = test system: HCK
# HIPK1 = test system: HIPK1
# 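Further: KINOMEscan kinase panel screen.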
SMILES,%Inh (FGFR4) [%],%Inh (FGR) [%],%Inh (FLT1) [%],%Inh (FLT3-autoinhibited) [%],%Inh (FLT3) [%],%Inh (FLT4) [%],%Inh (FRK) [%],%Inh (FYN) [%],%Inh (GAK) [%],"%Inh (GCN2(Kin.Dom.2,S808G)) [%]",%Inh (GRK1) [%],%Inh (GRK2) [%],%Inh (GRK3) [%],%Inh (GRK4) [%],%Inh (GRK7) [%],%Inh (GSK3A) [%],%Inh (GSK3B) [%],%Inh (HASPIN) [%],%Inh (HCK) [%],%Inh (HIPK1) [%]
Oc1ccc2ncnc(Nc3ccc(OCc4ccccc4)cc3)c2c1 [GI262866],66,4,29,0,60,21,0,7,0,15,7,0,6,18,0,0,0,17,0,0
Fc1cccc(COc2ccc(Nc3ncnc4sc(-c5ccc[nH]5)cc34)cc2Cl)c1 [GW707818],12,3,22,7,0,3,0,45,4,0,0,0,0,0,0,22,3,0,0,0
COC(=O)c1cccc(NC(=O)NCCNc2ccnc(Nc3ccc(F)cc3)n2)c1 [GSK1379883],0,9,28,0,0,17,1,0,0,6,0,0,17,2,0,19,0,37,0,0
CCc1nc(-c2cccc(N(C)S(=O)(=O)c3ccccc3)c2)c(-c2ccnc(Nc3ccc(N4CCN(C(C)=O)CC4)nc3)n2)s1 [GSK1645895],0,73,24,18,0,14,0,40,85,4,0,0,0,0,0,11,20,0,0,1
Clc1cccc(-c2nc(Nc3ccncc3)c3ccccc3n2)c1 [GW873004],0,55,34,0,17,52,29,0,3,0,10,0,0,0,0,0,0,50,26,43
Cl.O=S(=O)(c1cccc(F)c1)c1ccc(Nc2ncnc3cc(Br)sc23)cc1Cl [GSK306886],30,24,20,0,0,98.1,0,41,3,0,4,0,0,0,0,21,31,0,0,0
O=C(Nc1n[nH]c2nc(-c3ccco3)c(Br)cc12)c1ccc(CN2CCCC2)cc1.O=C(O)[C@H](O)[C@@H](O)C(=O)O [SB-742352],0,3,34,51,95,1,0,0,0,0,6,0,0,20,0,76,15,15,26,0
CCCc1ccc(S(=O)(=O)NC2CCN(c3ccnc(Nc4ccc(OC)cc4)n3)C2)cc1 (stereo not shown) [GSK1379737],8,12,3,0,26,9,0,7,0,33,0,0,67,0,0,7,8,14,0,0
c1ccc(-c2ccc3c(-c4ccnc(Nc5ccc6c(c5)OCCO6)n4)cnn3n2)cc1 [GW818941],10,23,31,18,36,36,9,32,28,11,0,7,0,11,0,12,0,0,16,0
O=C(Nc1ccccc1)Nc1ccc(Oc2ccc3nccn3n2)cc1,63,19,51,0,25,6,0,0,0,16,11,0,0,17,0,14,0,0,7,26
O=C(c1ccc(-c2cc(-c3c[nH]nc3-c3ccccn3)ccn2)cc1)N1CCCC1 [GW792479],0,17,18,0,8,0,0,5,33,0,21,0,0,0,0,14,0,2,12,42
